# Assays:
# Experiment in all cases: DAPPL (digital affinity profiling via proximity ligation, sequencing); 10 mM Tris-HCl pH 7.5, 50 mM NaCl, 1 mM DTT, 4% glycerol, room temperature, 30 min; GST-TFs on glutathione beads, 16-mer random dsDNA library, 0.1% formaldehyde crosslink after washing; high values mean tight binding
# [1] = molecular target: T1, FLI1 (Homo sapiens, UniProt Q01543 1-452); settings: protein: recombinant; tags: N-terminal GST; dsDNA, one strand shown
# T1 sequence: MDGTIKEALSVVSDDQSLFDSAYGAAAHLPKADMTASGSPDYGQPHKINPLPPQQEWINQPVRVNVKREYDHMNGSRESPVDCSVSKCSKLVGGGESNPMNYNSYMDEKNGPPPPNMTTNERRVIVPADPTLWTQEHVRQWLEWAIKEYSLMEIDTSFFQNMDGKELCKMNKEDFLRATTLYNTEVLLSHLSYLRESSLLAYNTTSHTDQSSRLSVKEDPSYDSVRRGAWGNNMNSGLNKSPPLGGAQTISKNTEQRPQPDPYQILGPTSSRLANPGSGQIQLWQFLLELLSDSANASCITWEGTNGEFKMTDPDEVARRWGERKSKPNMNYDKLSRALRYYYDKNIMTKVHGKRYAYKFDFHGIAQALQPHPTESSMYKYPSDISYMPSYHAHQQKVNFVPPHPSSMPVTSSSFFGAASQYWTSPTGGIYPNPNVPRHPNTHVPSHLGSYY
# Summary of the method: (§1)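 Binding signal is given per hexamer as its read frequency for a factor divided by its frequency in the tag-only sample. GST-fused human transcription factors were expressed in yeast, captured on glutathione beads, barcoded with DNA and pooled with that sample, then incubated with 200 nmole of a 16-mer random double-stranded DNA library in Tris/NaCl/DTT/glycerol buffer for 30 min at room temperature. The pools were then washed, crosslinked, proximity-ligated, amplified by PCR and sequenced on an Illumina NextSeq500.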
# [2] = molecular target: T2, ELK1 (Homo sapiens, UniProt P19419 1-428); settings: protein: recombinant; tags: N-terminal GST; dsDNA, one strand shown
# T2 sequence: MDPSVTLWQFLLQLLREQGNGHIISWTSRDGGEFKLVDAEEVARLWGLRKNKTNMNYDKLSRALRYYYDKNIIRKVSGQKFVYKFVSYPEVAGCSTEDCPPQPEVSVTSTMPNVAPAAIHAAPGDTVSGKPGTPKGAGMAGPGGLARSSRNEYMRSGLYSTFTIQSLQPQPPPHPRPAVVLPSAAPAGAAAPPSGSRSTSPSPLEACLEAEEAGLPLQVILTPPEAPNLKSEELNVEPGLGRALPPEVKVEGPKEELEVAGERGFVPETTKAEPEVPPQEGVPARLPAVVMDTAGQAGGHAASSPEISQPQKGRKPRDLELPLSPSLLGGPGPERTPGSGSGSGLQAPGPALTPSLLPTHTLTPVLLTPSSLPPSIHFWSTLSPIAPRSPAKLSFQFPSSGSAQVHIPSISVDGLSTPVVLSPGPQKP
# Summary of the method: as §1
# [3] = molecular target: T3, GABPA (Homo sapiens, UniProt Q06546 1-454); settings: protein: recombinant; tags: N-terminal GST; dsDNA, one strand shown
# T3 sequence: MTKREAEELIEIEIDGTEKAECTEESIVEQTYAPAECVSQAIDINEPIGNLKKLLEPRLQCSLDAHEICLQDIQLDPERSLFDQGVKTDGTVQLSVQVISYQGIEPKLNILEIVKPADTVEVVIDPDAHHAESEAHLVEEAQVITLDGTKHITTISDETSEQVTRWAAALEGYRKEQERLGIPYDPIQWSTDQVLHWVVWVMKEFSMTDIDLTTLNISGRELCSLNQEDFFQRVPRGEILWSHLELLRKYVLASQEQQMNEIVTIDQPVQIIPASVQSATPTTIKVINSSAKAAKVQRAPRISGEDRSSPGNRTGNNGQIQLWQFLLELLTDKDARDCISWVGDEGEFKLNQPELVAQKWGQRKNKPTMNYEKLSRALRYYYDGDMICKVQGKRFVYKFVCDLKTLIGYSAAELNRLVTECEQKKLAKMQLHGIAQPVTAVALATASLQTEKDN
# Summary of the method: as §1
# [4] = molecular target: T4, ERG (Homo sapiens, UniProt P11308 1-479); settings: protein: recombinant; tags: N-terminal GST; dsDNA, one strand shown
# T4 sequence: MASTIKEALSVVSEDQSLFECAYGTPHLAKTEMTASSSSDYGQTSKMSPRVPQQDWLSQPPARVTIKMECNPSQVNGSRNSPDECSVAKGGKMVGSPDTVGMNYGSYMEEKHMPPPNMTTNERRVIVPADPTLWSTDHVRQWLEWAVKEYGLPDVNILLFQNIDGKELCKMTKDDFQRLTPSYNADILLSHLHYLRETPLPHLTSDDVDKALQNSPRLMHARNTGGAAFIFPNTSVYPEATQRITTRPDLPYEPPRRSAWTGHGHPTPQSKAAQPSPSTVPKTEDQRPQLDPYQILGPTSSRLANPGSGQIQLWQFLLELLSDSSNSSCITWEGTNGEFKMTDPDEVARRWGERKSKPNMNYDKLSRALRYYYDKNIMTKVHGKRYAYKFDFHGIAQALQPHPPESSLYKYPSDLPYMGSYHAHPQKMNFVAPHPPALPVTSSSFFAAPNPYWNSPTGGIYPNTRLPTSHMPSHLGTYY
# Summary of the method: as §1
# [5] = molecular target: ELF1 (Homo sapiens, UniProt P32519 1-619); settings: protein: recombinant; tags: N-terminal GST; dsDNA, one strand shown
# Chain of ELF1 (P32519 whole entry): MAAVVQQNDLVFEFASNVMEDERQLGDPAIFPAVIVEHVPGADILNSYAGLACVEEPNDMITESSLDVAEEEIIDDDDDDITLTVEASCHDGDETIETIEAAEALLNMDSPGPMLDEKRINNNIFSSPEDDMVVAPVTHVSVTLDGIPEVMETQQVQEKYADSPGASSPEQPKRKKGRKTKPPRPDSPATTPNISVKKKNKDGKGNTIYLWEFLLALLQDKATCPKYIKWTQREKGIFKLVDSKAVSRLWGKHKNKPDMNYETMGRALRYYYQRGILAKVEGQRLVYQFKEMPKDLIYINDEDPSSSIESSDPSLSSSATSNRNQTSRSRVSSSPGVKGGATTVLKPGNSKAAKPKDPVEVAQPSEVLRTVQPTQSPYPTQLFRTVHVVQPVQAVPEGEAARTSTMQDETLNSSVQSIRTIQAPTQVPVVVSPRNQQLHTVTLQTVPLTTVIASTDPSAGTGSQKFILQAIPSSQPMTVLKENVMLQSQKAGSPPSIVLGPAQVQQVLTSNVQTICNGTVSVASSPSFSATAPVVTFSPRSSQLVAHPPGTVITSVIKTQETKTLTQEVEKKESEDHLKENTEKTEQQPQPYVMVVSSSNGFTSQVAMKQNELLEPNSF
# Summary of the method: as §1
# [6] = molecular target: T5, EHF (Homo sapiens, UniProt Q9NZC4 1-300); settings: protein: recombinant; tags: N-terminal GST; dsDNA, one strand shown
# T5 sequence: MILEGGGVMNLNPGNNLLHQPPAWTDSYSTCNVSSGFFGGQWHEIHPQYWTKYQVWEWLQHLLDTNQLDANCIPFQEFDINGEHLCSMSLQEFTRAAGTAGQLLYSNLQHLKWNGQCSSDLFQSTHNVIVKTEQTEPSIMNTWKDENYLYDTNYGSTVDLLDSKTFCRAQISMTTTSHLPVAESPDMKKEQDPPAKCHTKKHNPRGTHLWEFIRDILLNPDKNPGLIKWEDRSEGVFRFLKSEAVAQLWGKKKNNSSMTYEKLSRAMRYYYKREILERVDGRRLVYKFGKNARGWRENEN
# Summary of the method: as §1
# [7] = molecular target: SPI1 (Homo sapiens, UniProt P17947 1-270); settings: protein: recombinant; tags: N-terminal GST; dsDNA, one strand shown
# Summary of the method: as §1
# [8] = molecular target: SPIB (Homo sapiens, UniProt Q01892 1-262); settings: protein: recombinant; tags: N-terminal GST; dsDNA, one strand shown
# Chain of SPIB (Q01892 whole entry): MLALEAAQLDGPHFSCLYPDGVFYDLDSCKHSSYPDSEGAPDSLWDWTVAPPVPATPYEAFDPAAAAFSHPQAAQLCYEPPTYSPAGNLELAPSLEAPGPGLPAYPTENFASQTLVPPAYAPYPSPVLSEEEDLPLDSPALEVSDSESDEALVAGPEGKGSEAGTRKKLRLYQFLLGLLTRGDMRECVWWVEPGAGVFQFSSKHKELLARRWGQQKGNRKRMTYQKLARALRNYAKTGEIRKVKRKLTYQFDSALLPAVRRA
# Summary of the method: as §1
# [9] = molecular target: T6, ELK3 (Homo sapiens, UniProt P41970 1-407); settings: protein: recombinant; tags: N-terminal GST; dsDNA, one strand shown
# T6 sequence: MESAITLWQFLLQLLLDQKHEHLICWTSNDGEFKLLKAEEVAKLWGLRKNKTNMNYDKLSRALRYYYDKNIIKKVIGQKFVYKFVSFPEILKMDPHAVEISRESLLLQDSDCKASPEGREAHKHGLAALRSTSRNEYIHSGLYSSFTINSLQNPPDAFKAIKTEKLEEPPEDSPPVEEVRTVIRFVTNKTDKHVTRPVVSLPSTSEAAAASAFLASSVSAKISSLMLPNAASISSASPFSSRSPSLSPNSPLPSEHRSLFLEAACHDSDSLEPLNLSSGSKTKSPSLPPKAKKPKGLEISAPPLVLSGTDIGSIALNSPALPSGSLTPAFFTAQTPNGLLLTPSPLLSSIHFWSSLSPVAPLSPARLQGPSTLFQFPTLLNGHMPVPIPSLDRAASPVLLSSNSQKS
# Summary of the method: as §1
# [10] = molecular target: T7, FEV (Homo sapiens, UniProt Q99581 1-238); settings: protein: recombinant; tags: N-terminal GST; dsDNA, one strand shown
# T7 sequence: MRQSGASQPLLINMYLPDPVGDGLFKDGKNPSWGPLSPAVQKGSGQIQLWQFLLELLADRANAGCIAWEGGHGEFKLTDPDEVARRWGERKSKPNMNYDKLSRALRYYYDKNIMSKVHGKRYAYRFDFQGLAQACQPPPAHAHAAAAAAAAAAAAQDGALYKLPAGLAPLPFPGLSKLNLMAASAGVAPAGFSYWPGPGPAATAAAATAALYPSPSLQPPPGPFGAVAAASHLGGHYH
# Summary of the method: as §1
# [11] = molecular target: ETV5 (Homo sapiens, UniProt P41161 1-510); settings: protein: recombinant; tags: N-terminal GST; dsDNA, one strand shown
# Chain of ETV5 (P41161 whole entry): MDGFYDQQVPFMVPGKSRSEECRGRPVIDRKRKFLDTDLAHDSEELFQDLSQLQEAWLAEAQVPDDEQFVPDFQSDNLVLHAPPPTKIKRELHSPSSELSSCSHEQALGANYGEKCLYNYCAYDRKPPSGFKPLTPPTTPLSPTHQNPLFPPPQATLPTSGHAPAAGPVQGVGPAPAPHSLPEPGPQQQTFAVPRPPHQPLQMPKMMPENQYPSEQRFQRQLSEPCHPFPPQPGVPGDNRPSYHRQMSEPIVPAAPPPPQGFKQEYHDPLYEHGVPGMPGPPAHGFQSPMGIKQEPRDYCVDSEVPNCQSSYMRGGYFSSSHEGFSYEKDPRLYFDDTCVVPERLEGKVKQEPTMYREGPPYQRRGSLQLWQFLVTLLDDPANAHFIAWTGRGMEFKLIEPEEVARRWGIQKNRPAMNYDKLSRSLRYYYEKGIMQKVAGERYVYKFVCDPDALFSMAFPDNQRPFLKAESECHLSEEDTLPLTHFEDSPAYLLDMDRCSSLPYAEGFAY
# Summary of the method: as §1
# [12] = molecular target: HSF1 (Homo sapiens, UniProt Q00613 1-529); settings: protein: recombinant; tags: N-terminal GST; chain copies: 3; dsDNA, one strand shown
# Chain of HSF1 (Q00613 whole entry): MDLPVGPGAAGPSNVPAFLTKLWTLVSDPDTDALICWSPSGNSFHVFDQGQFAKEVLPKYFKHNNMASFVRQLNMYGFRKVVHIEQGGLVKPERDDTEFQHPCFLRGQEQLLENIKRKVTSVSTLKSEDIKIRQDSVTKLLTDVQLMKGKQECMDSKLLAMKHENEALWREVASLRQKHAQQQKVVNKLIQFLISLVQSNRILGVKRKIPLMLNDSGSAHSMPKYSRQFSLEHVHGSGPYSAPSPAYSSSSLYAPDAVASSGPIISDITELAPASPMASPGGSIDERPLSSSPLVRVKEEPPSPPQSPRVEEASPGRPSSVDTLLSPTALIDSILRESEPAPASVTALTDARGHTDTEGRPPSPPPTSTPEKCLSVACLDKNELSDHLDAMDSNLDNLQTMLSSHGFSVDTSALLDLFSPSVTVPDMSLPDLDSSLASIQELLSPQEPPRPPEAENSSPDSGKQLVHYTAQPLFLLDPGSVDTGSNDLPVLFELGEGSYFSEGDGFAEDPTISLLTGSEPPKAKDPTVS
# Summary of the method: as §1
# [13] = molecular target: T8, SPIC (Homo sapiens, UniProt Q8N5J4 1-248); settings: protein: recombinant; tags: N-terminal GST; dsDNA, one strand shown
# T8 sequence: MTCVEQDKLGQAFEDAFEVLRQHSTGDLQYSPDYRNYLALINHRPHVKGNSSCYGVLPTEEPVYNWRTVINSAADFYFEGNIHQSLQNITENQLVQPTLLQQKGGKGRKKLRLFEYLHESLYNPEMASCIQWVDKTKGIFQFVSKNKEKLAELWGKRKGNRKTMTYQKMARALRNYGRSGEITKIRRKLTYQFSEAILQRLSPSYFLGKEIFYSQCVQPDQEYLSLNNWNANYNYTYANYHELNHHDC
# Summary of the method: as §1
# [14] = molecular target: ELF4 (Homo sapiens, UniProt Q99607 1-663); settings: protein: recombinant; tags: N-terminal GST; dsDNA, one strand shown
# Chain of ELF4 (Q99607 whole entry): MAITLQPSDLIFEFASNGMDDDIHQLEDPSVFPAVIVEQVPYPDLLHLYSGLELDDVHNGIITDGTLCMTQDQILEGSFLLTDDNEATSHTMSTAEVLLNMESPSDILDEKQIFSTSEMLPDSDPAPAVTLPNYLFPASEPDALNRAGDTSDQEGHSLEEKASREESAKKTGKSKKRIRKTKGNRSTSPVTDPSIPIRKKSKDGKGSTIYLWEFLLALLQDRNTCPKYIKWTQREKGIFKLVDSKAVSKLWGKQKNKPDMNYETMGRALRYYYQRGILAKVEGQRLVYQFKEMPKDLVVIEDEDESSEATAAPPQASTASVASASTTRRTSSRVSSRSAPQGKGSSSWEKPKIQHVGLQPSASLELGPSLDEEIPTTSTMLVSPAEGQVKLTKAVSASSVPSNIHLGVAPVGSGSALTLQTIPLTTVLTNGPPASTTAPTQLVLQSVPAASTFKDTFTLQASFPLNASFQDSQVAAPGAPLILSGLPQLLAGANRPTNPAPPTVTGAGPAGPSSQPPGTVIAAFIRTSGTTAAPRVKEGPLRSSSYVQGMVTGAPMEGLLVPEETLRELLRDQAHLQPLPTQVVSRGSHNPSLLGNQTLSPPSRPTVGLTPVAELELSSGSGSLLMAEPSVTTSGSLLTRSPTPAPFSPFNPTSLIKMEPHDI
# Summary of the method: as §1
# [15] = molecular target: T9, ELK4 (Homo sapiens, UniProt P28324-2 1-405); settings: protein: recombinant; tags: N-terminal GST; dsDNA, one strand shown
# T9 sequence: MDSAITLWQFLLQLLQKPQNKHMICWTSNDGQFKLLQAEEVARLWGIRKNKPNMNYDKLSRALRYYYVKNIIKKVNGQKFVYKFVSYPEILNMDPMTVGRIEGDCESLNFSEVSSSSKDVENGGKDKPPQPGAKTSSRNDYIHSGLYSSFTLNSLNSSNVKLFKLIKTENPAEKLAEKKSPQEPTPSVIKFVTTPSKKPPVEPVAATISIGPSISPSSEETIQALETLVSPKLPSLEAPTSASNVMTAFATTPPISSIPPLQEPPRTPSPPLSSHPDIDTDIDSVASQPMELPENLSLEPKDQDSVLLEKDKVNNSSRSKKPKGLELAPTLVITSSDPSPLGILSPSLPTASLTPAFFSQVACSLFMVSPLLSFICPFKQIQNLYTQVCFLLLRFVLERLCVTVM
# Summary of the method: as §1
# [16] = molecular target: T10, ETV2 (Homo sapiens, UniProt O00321 1-342); settings: protein: recombinant; tags: N-terminal GST; dsDNA, one strand shown
# T10 sequence: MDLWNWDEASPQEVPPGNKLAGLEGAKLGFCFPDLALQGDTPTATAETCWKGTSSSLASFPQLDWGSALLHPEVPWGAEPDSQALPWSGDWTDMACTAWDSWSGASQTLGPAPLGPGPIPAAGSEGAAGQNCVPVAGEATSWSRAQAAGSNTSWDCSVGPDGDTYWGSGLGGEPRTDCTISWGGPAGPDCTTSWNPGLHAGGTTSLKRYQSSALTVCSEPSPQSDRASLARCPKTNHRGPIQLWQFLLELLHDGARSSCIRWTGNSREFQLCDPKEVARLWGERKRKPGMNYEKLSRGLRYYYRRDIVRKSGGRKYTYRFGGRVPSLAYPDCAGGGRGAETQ
# Summary of the method: as §1
# [17] = molecular target: T11, ELF3 (Homo sapiens, UniProt P78545 1-371); settings: protein: recombinant; tags: N-terminal GST; dsDNA, one strand shown
# T11 sequence: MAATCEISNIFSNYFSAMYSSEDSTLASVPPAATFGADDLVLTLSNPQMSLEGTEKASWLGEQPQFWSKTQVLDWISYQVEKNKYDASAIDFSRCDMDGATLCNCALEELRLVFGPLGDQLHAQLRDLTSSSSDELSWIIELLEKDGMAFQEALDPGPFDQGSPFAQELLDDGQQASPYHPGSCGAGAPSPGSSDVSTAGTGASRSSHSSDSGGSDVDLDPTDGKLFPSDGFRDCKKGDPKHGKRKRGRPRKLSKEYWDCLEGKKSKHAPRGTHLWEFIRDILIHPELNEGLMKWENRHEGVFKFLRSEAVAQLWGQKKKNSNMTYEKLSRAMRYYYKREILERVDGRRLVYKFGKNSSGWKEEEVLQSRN
# Summary of the method: as §1
# [18] = molecular target: CRX (Homo sapiens, UniProt O43186 1-299); settings: protein: recombinant; tags: N-terminal GST; dsDNA, one strand shown
# Chain of CRX (O43186 whole entry): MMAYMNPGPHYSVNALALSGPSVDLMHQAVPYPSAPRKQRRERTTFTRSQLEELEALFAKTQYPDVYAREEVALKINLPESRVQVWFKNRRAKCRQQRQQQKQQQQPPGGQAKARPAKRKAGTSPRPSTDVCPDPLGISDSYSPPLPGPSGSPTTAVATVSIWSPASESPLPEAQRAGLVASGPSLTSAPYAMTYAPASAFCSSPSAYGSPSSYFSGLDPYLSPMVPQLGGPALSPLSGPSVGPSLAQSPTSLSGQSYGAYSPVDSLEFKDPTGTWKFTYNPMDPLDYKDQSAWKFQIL
# Summary of the method: as §1
# [19] = molecular target: ETV1 (Homo sapiens, UniProt P50549 1-477); settings: protein: recombinant; tags: N-terminal GST; dsDNA, one strand shown
# Chain of ETV1 (P50549 whole entry): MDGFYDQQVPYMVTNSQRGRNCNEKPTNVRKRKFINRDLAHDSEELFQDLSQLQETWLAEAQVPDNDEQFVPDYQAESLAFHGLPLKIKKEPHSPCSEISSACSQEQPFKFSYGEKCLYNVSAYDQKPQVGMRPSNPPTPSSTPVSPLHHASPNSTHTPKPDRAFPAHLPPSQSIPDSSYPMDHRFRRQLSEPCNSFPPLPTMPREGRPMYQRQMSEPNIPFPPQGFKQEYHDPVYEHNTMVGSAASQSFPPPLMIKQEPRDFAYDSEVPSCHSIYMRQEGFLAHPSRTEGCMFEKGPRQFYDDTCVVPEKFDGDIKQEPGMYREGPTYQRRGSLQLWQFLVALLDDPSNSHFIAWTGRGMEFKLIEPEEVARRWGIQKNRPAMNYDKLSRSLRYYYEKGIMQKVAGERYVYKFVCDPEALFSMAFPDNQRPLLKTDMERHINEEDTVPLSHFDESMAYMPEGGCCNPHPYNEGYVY
# Summary of the method: as §1
sequence,measurement,setting,value
AATAAT,binding signal,[1],"1.23 fold enrichment (6-mer frequency, TF over GST control)"
same,binding signal,[2],"1.24 fold enrichment (6-mer frequency, TF over GST control)"
same,binding signal,[3],"1.31 fold enrichment (6-mer frequency, TF over GST control)"
same,binding signal,[4],"1.33 fold enrichment (6-mer frequency, TF over GST control)"
same,binding signal,[5],"1.28 fold enrichment (6-mer frequency, TF over GST control)"
same,binding signal,[6],"1.36 fold enrichment (6-mer frequency, TF over GST control)"
same,binding signal,[7],"1.24 fold enrichment (6-mer frequency, TF over GST control)"
same,binding signal,[8],"1.32 fold enrichment (6-mer frequency, TF over GST control)"
same,binding signal,[9],"1.39 fold enrichment (6-mer frequency, TF over GST control)"
same,binding signal,[10],"1.28 fold enrichment (6-mer frequency, TF over GST control)"
same,binding signal,[11],"1.35 fold enrichment (6-mer frequency, TF over GST control)"
same,binding signal,[12],"1.93 fold enrichment (6-mer frequency, TF over GST control)"
same,binding signal,[13],"1.31 fold enrichment (6-mer frequency, TF over GST control)"
same,binding signal,[14],"1.24 fold enrichment (6-mer frequency, TF over GST control)"
same,binding signal,[15],"1.22 fold enrichment (6-mer frequency, TF over GST control)"
same,binding signal,[16],"1.34 fold enrichment (6-mer frequency, TF over GST control)"
same,binding signal,[17],"1.42 fold enrichment (6-mer frequency, TF over GST control)"
same,binding signal,[18],"2.41 fold enrichment (6-mer frequency, TF over GST control)"
same,binding signal,[19],"1.24 fold enrichment (6-mer frequency, TF over GST control)"

# Source: PMC7862700, “An all-to-all approach to the identification of sequence-specific readers for epigenetic DNA modifications on cytosine”
